Bioassay records as filed in PubChem BioAssay.
TRHR PAM = TRH receptor (human) allosteric enhancement. P34981. TRHR cells, fluo-8 calcium fluorescence, EC20 TRH enhancement. enhancement, % at 2 µM. 0.66% of 360,000 active. AID 493056; in the data active = enhancement above about 30%; note: 0% is about no effect
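Enhancer read-out: after compound pinning and an initial kinetic agonist-mode read, an EC20 of TRH (10 nM final) was injected and fluo-8 calcium signal (Ex 480/Em 530) followed at 1 s/cycle for 100 cycles in TRHR-expressing cells.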
IL2 activator = activates IL-2 in a cell-based reporter assay | IL-2 activation reporter assay, cell-based qHTS; stimulated with anti-CD3/CD4/CD28 beads; in transgenic mouse T cells | activation, % (series mostly up to about 46 µM) | 0.065% of 360,000 active | AID 652025; in the data active = activation above about 50%; inconclusive = mostly about 30% to 49%; note: 0% is about no effect
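Using fluorescent plate cytometry, EGFP and DsRed are detected in transgenic mouse T cells stimulated 18 h at 37 degrees C with antibody-coated beads after 60 min compound pretreatment.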
MBNL1 CUG block = inhibitors of human MBNL1 binding to CUG repeat RNA; Q9NR56; 0.036% of 280,000 active; TR-FRET MBNL1-His/biotin-(CUG)12 binding, 665/545 ratio; AID 2675; Potency, µM (series often up to 57.5 µM), for the others: at the highest dose activity change, negative = inhibition, most hits filed as inhibitors; active = well fitted inhibition curve with a large enough effect in the signal ratio, with a control signal flat, not every such curve was filed as active; inconclusive = small, poorly fitted or top-dose-only effect, or effect the other way, or a change in a side signal; inactive = no such curve, though single readings can be large or run the other way; the % refers to the signal ratio; note: potency is the fitted concentration of half-maximal effect; % is set by controls: 0 for no effect and ±100 for the full control effect
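His-tagged MBNL1 binding to biotinylated (CUG)12 RNA was measured by TR-FRET using terbium anti-His antibody (0.055 ng/ul final) and streptavidin-XL665 (5 nM final). Compounds were titrated 92 nM to 58 uM; 60 min at room temperature.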
Epigenetic reg = regulators of epigenetic silencing causing reporter derepression in mouse cells | 0.2% of 280,000 active | murine LDR cells, GFP reporter derepression, 30 h | Potency, µM (doses to about 53.9 µM), without a hit: at the top dose GFP activation, actives largely listed as activators; note: potency is the fitted concentration of half-maximal effect; % of control where 0% means no effect; nearly all actives have a fitted effect of over 60% in size
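Readout is the number of GFP-expressing murine LDR cells, counted by cytometry following washing. Cells were treated with compound for 30 h at 37 C; the stably integrated CMV-GFP locus is normally silent.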
TRHR agonist = activates the human TRH receptor; P34981; TRHR cells, calcium flux fluo-8, FDSS agonist mode; activation, % at 2 µM; 0.18% of 360,000 active; AID 493084; in the data active = activation above about 30%; note: 0% is about no effect
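TRHR-expressing cells, plated overnight in medium with 10% serum, were loaded with fluo-8 calcium dye at room temperature. After a 10 s baseline, library compound was pin-added and calcium release was recorded kinetically (ex 480/em 530) as agonist response.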
CBFb RUNX1 block = inhibitors of human CBF-beta and RUNX1 interaction. Q01196+Q13951. AlphaScreen CBFb-His/RUNX1-biotin binding, biochemical. Potency, µM (doses to about 59.8 µM), for the others: top-dose activity, negative = inhibition, hits mostly inhibitors. 230,000 tested, under 10 active; note: % of control where 0% means no effect
Target sequence (Q01196 whole entry, looked up): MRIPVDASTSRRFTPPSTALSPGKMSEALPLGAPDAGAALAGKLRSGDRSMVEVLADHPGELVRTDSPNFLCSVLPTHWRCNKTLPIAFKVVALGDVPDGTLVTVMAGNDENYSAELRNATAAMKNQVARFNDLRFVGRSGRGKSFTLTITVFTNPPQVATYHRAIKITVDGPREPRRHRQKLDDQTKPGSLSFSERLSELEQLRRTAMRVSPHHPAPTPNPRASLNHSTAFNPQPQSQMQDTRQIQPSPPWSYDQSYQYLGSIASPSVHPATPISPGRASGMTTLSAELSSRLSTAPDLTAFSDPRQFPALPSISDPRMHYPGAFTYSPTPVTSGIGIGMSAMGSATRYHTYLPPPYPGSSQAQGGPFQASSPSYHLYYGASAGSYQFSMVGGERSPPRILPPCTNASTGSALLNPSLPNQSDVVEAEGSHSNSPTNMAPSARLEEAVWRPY
Target sequence (Q13951 whole entry, looked up): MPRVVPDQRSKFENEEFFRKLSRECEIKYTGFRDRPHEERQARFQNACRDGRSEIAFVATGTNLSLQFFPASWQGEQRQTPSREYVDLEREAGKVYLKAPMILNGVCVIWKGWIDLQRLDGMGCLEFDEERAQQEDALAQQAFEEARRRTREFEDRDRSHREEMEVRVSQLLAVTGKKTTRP
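CBF-beta (His) and RUNX1 (biotin), 30 nM each; 20 min preassociation; + compound, 15 min; + beads 50 ng each (Ni, streptavidin), 90 min; RT; AlphaScreen read.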
* hit, by the source's call; ! = repeats disagree. Rows were chosen to be rich in hits. Some 0.88% of all compounds tested hit in one or more screens of this group. Unless noted, calls come from the whole dose curve; as a rule, active = well fitted curve in the direction sought with a large enough effect; inconclusive = small, poorly fitted or top-dose-only effect, or another doubt; inactive = no such curve, though single readings can be large; an effect the other way counts as inactive or inconclusive.

What do the screens show for `Cc1ccc(CNCC(O)(c2ccccc2)c2ccc(Cl)cc2)cc1` (stereo unspecified)?
TRHR PAM: 0.2; IL2 activator: -3.6; Epigenetic reg: -1.3%; TRHR agonist: 1.3; CBFb RUNX1 block: 21.1%

How did C=Cc1ccc(Cn2c(=O)n(CC3CCC(C(=O)NC(C)C)CC3)c(=O)c3sccc32)cc1 (stereo unspecified) do in these assays?
TRHR PAM: -8.2; Epigenetic reg: 12.8%; TRHR agonist: -0.3

How did CC(=O)Nc1nonc1NC(=O)CSC1=NCCS1 do in these assays?
TRHR PAM: 31.4*; IL2 activator: 0.8; MBNL1 CUG block: -5.5%; Epigenetic reg: -0.9%; TRHR agonist: 0.2; CBFb RUNX1 block: 6.0%

What do the screens show for `CC(=O)N1CCC(N(Cc2ccco2)C(=O)Nc2ccc(Br)cc2F)CC1`?
TRHR PAM: 41.0*; Epigenetic reg: -0.4%; TRHR agonist: 2.4

How did CC(=O)CC(=O)Nc1cccc2c1CCCC2 do in these assays?
TRHR PAM: 3.8; IL2 activator: -1.2; MBNL1 CUG block: -1.6%; Epigenetic reg: 2.2%; TRHR agonist: -0.2; CBFb RUNX1 block: 0.9%

How did COc1ccc(NCc2cc3cc4c(cc3n(CC(=O)Nc3ccc(F)cc3F)c2=O)OCO4)cc1 do in these assays?
TRHR PAM: 35.2*; Epigenetic reg: 2.4%; TRHR agonist: 9.6

What do the screens show for `COc1ccc(CCNS(=O)(=O)c2ccc(N3CCCC3=O)cc2)cc1`?
IL2 activator: -2.5

Results for CC(=O)c1cccc(NC(=O)c2ccc(Cl)c(S(=O)(=O)N3CCOCC3)c2)c1 ?
TRHR PAM: 6.9; Epigenetic reg: -0.8%; TRHR agonist: -0.7

How did CC(C)(C)C1CCC(OCC(O)CN2CCN(Cc3ccccc3)CC2)CC1 (stereo unspecified) do in these assays?
TRHR PAM: 31.5*; IL2 activator: -0.9; MBNL1 CUG block: -1.9%; Epigenetic reg: 2.0%; TRHR agonist: 0.4; CBFb RUNX1 block: 4.4%

Results for Cc1c(NC(=O)COC(=O)c2c3c(nc4ccccc24)CCCC3)c(=O)n(-c2ccccc2)n1C ?
TRHR PAM: 3.7; IL2 activator: -2.0; Epigenetic reg: 0.0%; TRHR agonist: -0.2; CBFb RUNX1 block: -0.7%

Results for CCC(C(=O)N1CC2(C)CC1CC(C)(C)C2)N1C(=O)c2ccccc2C1=O (stereo unspecified) ?
TRHR PAM: -5.3; IL2 activator: -0.5; MBNL1 CUG block: 5.1%; Epigenetic reg: 1.7%; TRHR agonist: -0.4; CBFb RUNX1 block: -9.8%

What do the screens show for `O=C(NCc1ccccc1Cl)c1ccc(Nc2nc3ccccc3n3nnnc23)cc1`?
TRHR PAM: -4.6; Epigenetic reg: 10µM*; TRHR agonist: 0.8

What do the screens show for `Cc1cc(C(=O)OCC(=O)N(C)c2ccccc2)ccc1[N+](=O)[O-]`?
TRHR PAM: 35.0*; IL2 activator: -2.7; MBNL1 CUG block: inconclusive; Epigenetic reg: 0.2%; TRHR agonist: -0.7; CBFb RUNX1 block: 3.8%

Results for Cc1ccc(CNC(=O)C2CCN(S(=O)(=O)c3ccc4c(c3)oc(=O)n4C)CC2)cc1 ?
TRHR PAM: 4.7; Epigenetic reg: 4.5%; TRHR agonist: -0.5

Results for CCC1=NN(C(=O)c2ccc(Cl)cc2)C(O)(c2ccccc2)C1 (stereo unspecified) ?
TRHR PAM: -10.8; IL2 activator: -0.5; MBNL1 CUG block: 1.7%; TRHR agonist: 0.0

What do the screens show for `CCCCn1c(=O)c(CCC(=O)OCC(=O)NC(=O)NCCC(C)C)nc2ccccc21`?
TRHR PAM: 30.2*; IL2 activator: -1.7; MBNL1 CUG block: -1.0%; Epigenetic reg: 0.0%; TRHR agonist: -0.2; CBFb RUNX1 block: 3.5%

How did O=C(CN1C2CCCC1CC(NC(=O)c1ccccc1)C2)Nc1ccccc1 (stereo unspecified) do in these assays?
TRHR PAM: 39.7*; IL2 activator: -1.0; MBNL1 CUG block: -4.3%; TRHR agonist: -2.0

Results for COc1ccc(S(=O)(=O)N2CCN(Cc3ccccc3)CC2)cc1OC ?
TRHR PAM: 35.3*; IL2 activator: 1.1; MBNL1 CUG block: -5.2%; TRHR agonist: 0.1

How did CCc1ccccc1NC(=O)Cn1nc(C(F)(F)F)c2c1CCCC2 do in these assays?
TRHR PAM: 3.9; Epigenetic reg: 0.0%; TRHR agonist: -0.8

How did Cc1cc2c(s1)c1cnn(Cc3ccc(Cl)cc3)c(=O)c1n2C do in these assays?
TRHR PAM: -0.2; TRHR agonist: 0.0

How did CN(C)CCNC(=O)c1sc2nc(-c3ccccc3)cc(C(F)(F)F)c2c1N do in these assays?
TRHR PAM: 4.1; IL2 activator: -1.5; MBNL1 CUG block: 19.6%; TRHR agonist: 12.0

How did Cc1cccc(NC(=S)N(CCN2CCOCC2)Cc2cc3cc4c(cc3[nH]c2=O)OCCO4)c1 do in these assays?
TRHR PAM: 33.9*; IL2 activator: -3.2; MBNL1 CUG block: -14.4%; Epigenetic reg: -0.6%; TRHR agonist: -0.8; CBFb RUNX1 block: -8.1%

How did COc1ccc2cc(-c3[nH]ncc3CN3CCCN(c4ccccc4)CC3)ccc2c1 do in these assays?
TRHR PAM: 30.6*; IL2 activator: 1.4; MBNL1 CUG block: 10.8%; Epigenetic reg: 0.5%; TRHR agonist: 0.2; CBFb RUNX1 block: inconclusive

What do the screens show for `OCCCc1nc2n(n1)C(c1cccs1)C=C(c1ccccc1)N2` (stereo unspecified)?
TRHR PAM: -2.3; MBNL1 CUG block: inconclusive; Epigenetic reg: inconclusive; TRHR agonist: 40.9*; CBFb RUNX1 block: 0.7%

How did COc1ccc(S(=O)(=O)N2CCC(C(=O)Nc3ccc(Oc4ccccc4)cc3)CC2)cc1OC do in these assays?
TRHR PAM: 32.3*; Epigenetic reg: 15.7%; TRHR agonist: -0.1

How did O=S1(=O)C2CC3OC2(CC3c2ccc(F)cc2)CN1Cc1ccc(Cl)cc1 (stereo unspecified) do in these assays?
CBFb RUNX1 block: 23.7%

What do the screens show for `CCOc1ccc(OCC)c(S(=O)(=O)N2CCN(c3cccc(C)c3C)CC2)c1`?
TRHR PAM: -13.4; Epigenetic reg: -1.1%; TRHR agonist: 0.4

What do the screens show for `CN1/C(=C\C(=S)NC(=O)c2cccc(Br)c2)C(C)(C)c2ccccc21`?
TRHR PAM: -4.2; IL2 activator: 0.8; MBNL1 CUG block: 69.7%; Epigenetic reg: 0.0%; TRHR agonist: 0.1

Results for Cc1ccc(NC(=O)COc2ccccc2)cc1Cl ?
TRHR PAM: 6.7; IL2 activator: -3.2; MBNL1 CUG block: -3.3%; TRHR agonist: 0.1
